From PubChem BioAssay (NCATS)
“And” between values parts separate entries of the source, which are not always exact repeats. Equal entries are not always repeated. Inconclusive results are not listed. Some compounds were tested as several samples or in several runs, with calls that do not always agree. The source made the active and inactive calls. The call rests on the fitted dose curve; in most records, active means well fitted curve in the direction sought with a large enough effect; inconclusive means small, poorly fitted or top-dose-only effect, or another doubt; inactive means no such curve, though single readings can be large; an effect the other way counts as inactive or inconclusive.

Assays:
[1] = target: Rap guanine nucleotide exchange factor 3 (Homo sapiens) (UniProt O95398); assay: Confirmatory qHTS for agonist of cAMP-regulated guanine nucleotide exchange factor 3 (EPAC1) (AID 1645881); conditions: EPAC1 Rap1B BODIPY-GDP exchange fluorescence; series mostly up to 154 µM;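 further: EPAC1 catalysed release of BODIPY-GDP from Rap1B seen as fluorescence loss; 100% = effect of cAMP agonist control; nearly all actives have a fitted effect of over 75% in size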
[2] = target: Rap guanine nucleotide exchange factor 4 (Homo sapiens) (UniProt Q8WZA2); assay: Confirmatory qHTS for agonist of cAMP-regulated guanine nucleotide exchange factor 4 (EPAC2) (AID 1645884); conditions: EPAC2 GEF activity, Rap1B-BODIPY-GDP fluorescence; series mostly up to 154 µM;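 further: nucleotide exchange releases bodipy-GDP from Rap1 and this lowers its fluorescence; nearly all actives have a fitted effect of over 65% in size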; further: potency means the concentration at half of the fitted maximal effect; on activation: on the % scale 0 is the no-effect control and ±100 the full control effect
[3] = target: Rap guanine nucleotide exchange factor 4 (Homo sapiens) (UniProt Q8WZA2); assay: Confirmatory qHTS for antagonist of cAMP-regulated guanine nucleotide exchange factor 4 (EPAC2) (AID 1645885); conditions: EPAC2 Rap1B-BODIPY-GDP exchange fluorescence, biochemical; series mostly up to 12.7 µM; further: nearly all actives have a fitted effect of over 25% in size; further: potency means the concentration at half of the fitted maximal effect; on activity change, negative = inhibition: on the % scale 0 is the no-effect control and ±100 the full control effect
[4] = target: Rap guanine nucleotide exchange factor 3 (Homo sapiens) (UniProt O95398); assay: Counterscreen qHTS for antagonist of cAMP-regulated guanine nucleotide exchange factor 3 (EPAC1) (AID 1645888); conditions: Rap1B-BODIPY-GDP nucleotide exchange, fluorescence; series mostly up to 154 µM;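 further: fluorescence loss as bound BODIPY-GDP is released from Rap1B; % of control where 0% means no effect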
Procedure, shortened: (§1)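 Rap1B-BODIPY-GDP 250 nM + GDP 50 uM; cpds 7-pt, final 9.74 nM–152 uM (activator mode) or from 7.32 nM upwards (inhibitor mode); RT; FI 480/540 nm at 5 and 30 min, then ± cAMP, reread.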

[5] = target: Rap guanine nucleotide exchange factor 3 (Homo sapiens) (UniProt O95398); assay: Counterscreen qHTS for agonist of cAMP-regulated guanine nucleotide exchange factor 3 (EPAC1) (AID 1645889); conditions: EPAC1 Rap1B-BODIPY-GDP exchange, fluorescence; series mostly up to 154 µM; further: % of control where 0% means no effect; nearly all actives have a fitted effect of over 40% in size
Procedure, shortened: as §1

Chain of Rap guanine nucleotide exchange factor 4 (Homo sapiens) (Q8WZA2 whole entry, looked up): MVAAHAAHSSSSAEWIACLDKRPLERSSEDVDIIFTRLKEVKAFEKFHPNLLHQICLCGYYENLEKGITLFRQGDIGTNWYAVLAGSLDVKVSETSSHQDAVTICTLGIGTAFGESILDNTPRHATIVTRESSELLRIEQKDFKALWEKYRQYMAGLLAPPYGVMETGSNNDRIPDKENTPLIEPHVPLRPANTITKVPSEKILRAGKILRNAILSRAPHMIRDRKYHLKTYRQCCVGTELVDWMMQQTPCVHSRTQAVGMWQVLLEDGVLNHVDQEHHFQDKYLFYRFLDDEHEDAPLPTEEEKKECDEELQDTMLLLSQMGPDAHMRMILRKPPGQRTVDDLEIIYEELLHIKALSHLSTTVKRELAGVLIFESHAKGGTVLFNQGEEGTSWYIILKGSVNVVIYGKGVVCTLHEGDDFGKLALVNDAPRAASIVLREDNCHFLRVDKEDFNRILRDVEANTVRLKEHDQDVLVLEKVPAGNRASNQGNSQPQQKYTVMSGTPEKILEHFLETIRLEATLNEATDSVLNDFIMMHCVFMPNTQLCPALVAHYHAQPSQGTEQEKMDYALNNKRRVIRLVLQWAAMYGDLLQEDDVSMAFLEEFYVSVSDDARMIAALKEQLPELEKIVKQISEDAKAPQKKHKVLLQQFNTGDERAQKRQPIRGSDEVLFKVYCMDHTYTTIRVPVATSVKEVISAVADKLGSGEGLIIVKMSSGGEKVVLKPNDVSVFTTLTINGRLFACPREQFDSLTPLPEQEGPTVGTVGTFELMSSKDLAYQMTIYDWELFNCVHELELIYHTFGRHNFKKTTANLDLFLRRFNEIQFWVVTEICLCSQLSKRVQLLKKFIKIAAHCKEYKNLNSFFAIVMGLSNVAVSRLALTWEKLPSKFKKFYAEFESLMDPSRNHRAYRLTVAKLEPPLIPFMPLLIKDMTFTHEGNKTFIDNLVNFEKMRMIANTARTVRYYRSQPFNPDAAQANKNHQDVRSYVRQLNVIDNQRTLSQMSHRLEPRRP
Chain of Rap guanine nucleotide exchange factor 3 (Homo sapiens) (O95398 whole entry, looked up): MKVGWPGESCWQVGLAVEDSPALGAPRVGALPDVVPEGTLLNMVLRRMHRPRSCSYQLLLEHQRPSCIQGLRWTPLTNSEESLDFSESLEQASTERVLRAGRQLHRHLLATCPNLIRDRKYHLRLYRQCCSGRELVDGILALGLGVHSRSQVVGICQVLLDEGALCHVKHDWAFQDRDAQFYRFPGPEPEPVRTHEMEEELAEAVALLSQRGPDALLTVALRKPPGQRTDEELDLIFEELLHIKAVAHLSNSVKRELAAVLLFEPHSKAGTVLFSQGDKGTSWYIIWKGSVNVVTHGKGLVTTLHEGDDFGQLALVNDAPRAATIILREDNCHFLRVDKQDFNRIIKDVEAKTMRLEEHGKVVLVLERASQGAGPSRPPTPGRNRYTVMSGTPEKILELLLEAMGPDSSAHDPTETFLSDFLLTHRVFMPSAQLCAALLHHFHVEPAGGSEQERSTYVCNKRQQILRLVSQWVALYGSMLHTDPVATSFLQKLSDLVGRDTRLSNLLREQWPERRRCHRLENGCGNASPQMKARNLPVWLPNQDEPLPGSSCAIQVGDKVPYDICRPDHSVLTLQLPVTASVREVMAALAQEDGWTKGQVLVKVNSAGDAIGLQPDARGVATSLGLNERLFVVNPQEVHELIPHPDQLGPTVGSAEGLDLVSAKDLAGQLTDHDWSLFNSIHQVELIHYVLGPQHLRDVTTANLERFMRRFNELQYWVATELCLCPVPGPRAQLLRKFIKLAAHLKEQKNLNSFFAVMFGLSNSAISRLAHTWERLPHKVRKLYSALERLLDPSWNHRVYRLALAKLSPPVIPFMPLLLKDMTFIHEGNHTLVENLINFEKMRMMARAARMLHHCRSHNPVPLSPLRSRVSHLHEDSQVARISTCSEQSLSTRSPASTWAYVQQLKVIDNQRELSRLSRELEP

Cc1nn(-c2ccccc2)c(Cl)c1/C=C1\SC(=S)N(CCCCCC(=O)O)C1=O
inactive: Potency [1] | activation [2] -0.0903% [at 17.1 µM, percent relative to cAMP agonist control] | Potency [3] | activity change, negative = inhibition [4] -15.3% [at 30.8 µM] | activation [5] 22.3% [at 30.8 µM]

O=C(NNc1cc(N2CCOCC2)nc(N2CCOCC2)n1)c1ccc([N+](=O)[O-])cc1
inactive: Potency [1] | Potency [2] | Potency [3] | Potency [4] | Potency [5]

CC(C)(C)c1ccc(C(=O)NCC2CCCN2S(=O)(=O)c2ccccc2)cc1 (stereo not given)
inactive: Potency [1] | Potency [2] | Potency [3] | Potency [4] | Potency [5]

O=C(O)C/C(=C\c1cc(Cl)c2c(c1)OCO2)c1nc2ccccc2s1
inactive: Potency [1] | activation [2] -1.81% [at 17.1 µM, percent relative to cAMP agonist control] | Potency [3] | activity change, negative = inhibition [4] -1% [at 30.8 µM] | activation [5] -1.83% [at 30.8 µM]

Cc1ccc(C(=O)Cc2ccccc2)c(O)c1
inactive: Potency [1] | activation [2] 0.272% [at 17.1 µM, percent relative to cAMP agonist control] | Potency [3] | activity change, negative = inhibition [4] -3.71% [at 30.8 µM] | activation [5] 23.4% [at 30.8 µM]

CC(C)CCNc1c(-c2cccs2)nc2ccccn12
inactive: Potency [1] | Potency [2] | Potency [3] | Potency [4] | Potency [5]

Cc1ccc(S(=O)(=O)N2[C@@H](c3ccc(C(C)(C)C)cc3)C(C(=O)O)=CC[C@H]2c2cccs2)cc1
inactive: Potency [1] | Potency [2] | Potency [3] | Potency [4] | Potency [5]

Cc1ccc(CN(C(=O)COc2cccc([N+](=O)[O-])c2)c2ccccn2)cc1
inactive: Potency [1] | Potency [2] | outcome [3] inactive [at 12.7 µM] | Potency [4] | Potency [5]

COc1ccccc1Cc1c(-c2ccco2)nc2c(C)cc(Br)cn12
inactive: Potency [1] | activation [2] 7.54% [at 17.1 µM, percent relative to cAMP agonist control] | Potency [3] | activity change, negative = inhibition [4] -14.6% [at 30.8 µM] | activation [5] 13.2% [at 30.8 µM]

O=C(Nc1cc(C(F)(F)F)ccc1Cl)c1nc2ccccc2nc1N1CCCCC1
inactive: Potency [1] | Potency [2] | outcome [3] inactive [at 12.7 µM] | Potency [4] | Potency [5]

CCOc1cc(-c2c(C#N)c(N)nc3c2CCCC3C)ccc1O (stereo not given)
inactive: Potency [1] | Potency [3] | Potency [4] | Potency [5]
active: Potency [2] 0.398 µM

O=C(NCc1ccccc1)C(c1ccc(-c2ccccc2)cc1)n1c(=O)c(-c2ccco2)nc2ccccc21 (stereo not given)
inactive: Potency [1] | activation [2] -1.87% [at 17.1 µM, percent relative to cAMP agonist control] | Potency [3] | activity change, negative = inhibition [4] 1.9% [at 30.8 µM] | activation [5] 21.4% [at 30.8 µM]

O=C(COC(=O)[C@@H]1CC(O)CN1S(=O)(=O)c1ccc(Cl)c(Cl)c1)NC(=O)NCc1ccccc1 (stereo not given in full)
inactive: Potency [1] | Potency [2] | Potency [3] | Potency [4] | Potency [5]

COc1ccccc1C(CCN(Cc1ccccc1)C(C)=O)c1ccco1 (stereo not given)
inactive: Potency [1] | activation [2] 8.17% [at 17.1 µM, percent relative to cAMP agonist control] | Potency [3] | activity change, negative = inhibition [4] -15.7% [at 30.8 µM] | activation [5] 10.4% [at 30.8 µM]

CCc1ccc(NS(=O)(=O)c2cc3c4c(c2)CCN4C(=O)CC3)cc1
inactive: Potency [1] | Potency [2] | Potency [3] | Potency [4] | Potency [5]

O=S(=O)(O)c1ccc(NN=Cc2ccccc2O)cc1
inactive: Potency [1] | activation [2] -8.55% [at 17.1 µM, percent relative to cAMP agonist control] | Potency [3] | activity change, negative = inhibition [4] 3.2% [at 30.8 µM] | activation [5] 20.1% [at 30.8 µM]

CCCCN1C(=O)C(NC(=O)c2ccc(C(C)(C)C)cc2)(C(F)(F)F)C(C(=O)OC)=C1C (stereo not given)
inactive: Potency [1] | Potency [2] | Potency [3] | Potency [4] | Potency [5]

O=C(CSc1nc(-c2cccs2)nc2cc(=O)[nH]n12)Nc1cccc(C(F)(F)F)c1
inactive: Potency [1] | Potency [2] | outcome [3] inactive [at 12.7 µM] | Potency [4] | Potency [5]

Cc1cc(C(=O)Cn2ncc(Cl)c(Cl)c2=O)c(C)n1CC(F)(F)F
inactive: Potency [1] | activation [2] 1.17% [at 17.1 µM, percent relative to cAMP agonist control] | Potency [3] | activity change, negative = inhibition [4] -8.86% [at 30.8 µM] | activation [5] 8.2% [at 30.8 µM]

O=C(O)c1cccc(N2C(=O)c3cc([N+](=O)[O-])cc4cc([N+](=O)[O-])cc(c34)C2=O)c1
active: Potency [3] 37.9 µM
inactive: Potency [1] | Potency [2] | Potency [4] | Potency [5]

COc1ccc(C2=NN(c3ccccc3)C(c3cn(CCC(=O)O)nc3-c3ccccc3)C2)cc1 (stereo not given)
inactive: Potency [1] | Potency [2] | Potency [3] | Potency [4] | Potency [5]

CNc1ccc(/C=C/C(=O)c2ccc(C)cc2)cc1[N+](=O)[O-]
inactive: Potency [1] | activation [2] -1.81% [at 17.1 µM, percent relative to cAMP agonist control] | Potency [3] | activity change, negative = inhibition [4] 16.3% [at 30.8 µM] | activation [5] 21% [at 30.8 µM]

CC1CCc2[nH]c3ccc(C(=O)N4CCCC(C(F)(F)F)C4)cc3c2C1 (stereo not given)
inactive: Potency [1] | Potency [2] | Potency [3] | Potency [4] | Potency [5]

CCOC(=O)C1=C(C)NC(C)=C(C(=O)OCC)C1c1ccc([N+](=O)[O-])s1
inactive and 42.6 µM (active): Potency [3]
inactive: Potency [1] | Potency [2] | Potency [4] | Potency [5]

CCC(Oc1ccccc1)C(=O)Nc1ccccc1N1CCCC1 (stereo not given)
inactive: Potency [1] | Potency [2] | Potency [3] | Potency [4] | Potency [5]

O=C(CCC1N=C2c3ccccc3N=C(SCc3ccc(Cl)cc3)N2C1=O)NCc1cccs1 (stereo not given)
inactive: Potency [1] | Potency [2] | Potency [3] | Potency [4] | Potency [5]

Cc1ccc(/C=N/N2CCN(Cc3cccc4ccccc34)CC2)o1
inactive: Potency [1] | Potency [2] | Potency [3] | Potency [4] | Potency [5]

CS(=O)(=O)c1ccc(C(=O)OCc2nnc(-c3ccccc3)o2)cc1[N+](=O)[O-]
inactive: Potency [1] | Potency [2] | Potency [3] | Potency [4] | Potency [5]

CCC(C)n1c(SCC(=O)Nc2ccc3[nH]c(=O)[nH]c3c2)nc2ccccc2c1=O (stereo not given)
inactive: Potency [1] | activation [2] 1.51% [at 17.1 µM, percent relative to cAMP agonist control] | Potency [3] | activity change, negative = inhibition [4] -15% [at 30.8 µM] | activation [5] 13.5% [at 30.8 µM]

CCC1(c2ccccc2)SCC(c2ccccc2)=NC1=O (stereo not given)
inactive: Potency [1] | Potency [2] | Potency [3] | Potency [4] | Potency [5]

CCCCC[C@@H](C)N1C[C@@H](COCc2ccccc2)Oc2cc(N3CC[C@H](O)C3)ccc2S1(=O)=O
inactive: Potency [1] | activation [2] -2.04% [at 17.1 µM, percent relative to cAMP agonist control] | Potency [3] | activity change, negative = inhibition [4] -7.58% [at 30.8 µM] | activation [5] 2.97% [at 30.8 µM]

CCOC(=O)C1=C(C)OC(N)=C(C#N)C1c1cc2c(cc1Br)OCO2 (stereo not given)
inactive: Potency [1] | activation [2] -5.39% [at 17.1 µM, percent relative to cAMP agonist control] | Potency [3] | activity change, negative = inhibition [4] -23.2% [at 30.8 µM] | activation [5] 11% [at 30.8 µM]

Cc1ccc2oc(=O)n(Cc3ccccc3OC(C)C)c2c1
inactive: Potency [1] | Potency [2] | Potency [4] | Potency [5]
active: Potency [3] 7.57 µM

Cc1ccc(C)c(N2CCN(C(=O)c3cccn4c(=O)c5ccccc5nc34)CC2)c1
inactive: Potency [1] | Potency [2] | Potency [3] | Potency [4] | Potency [5]

Cc1onc(-c2c(F)cccc2Cl)c1C(=O)OCc1cnc(Cl)s1
inactive: Potency [1] | Potency [2] | Potency [4] | Potency [5]
active: Potency [3] 26.9 µM

CCOc1cc(/C=C2/SC(=S)N(CC(=O)O)C2=O)ccc1OC(=O)c1cccs1
inactive: Potency [1] | Potency [2] | Potency [3] | Potency [4] | Potency [5]

N#Cc1c(SCC(=O)Nc2nncs2)sc2c(O)cc(=O)[nH]c12
inactive: Potency [1] | Potency [2] | Potency [3] | Potency [4] | Potency [5]

NS(=O)(=O)c1ccc(CCNC(=O)Cc2ccc(S(=O)(=O)N3CCCC3)s2)cc1
inactive: Potency [1] | activation [2] 2.8% [at 17.1 µM, percent relative to cAMP agonist control] | Potency [3] | activity change, negative = inhibition [4] 7.67% [at 30.8 µM] | activation [5] 24% [at 30.8 µM]

CC(C)(C)c1ccc(C(=O)N/C(=C\c2cccc([N+](=O)[O-])c2)C(=O)Nc2cccc(C(=O)O)c2)cc1
inactive: Potency [1] | activation [2] 8.06% [at 17.1 µM, percent relative to cAMP agonist control] | Potency [3] | activity change, negative = inhibition [4] -17.2% [at 30.8 µM] | activation [5] 22.2% [at 30.8 µM]

Oc1c(C(Nc2nccs2)c2ccc(C(F)(F)F)cc2)ccc2cccnc12 (stereo not given)
inactive: Potency [1] | activation [2] -2.43% [at 17.1 µM, percent relative to cAMP agonist control] | Potency [3] | activity change, negative = inhibition [4] -18% [at 30.8 µM] | activation [5] 3.72% [at 30.8 µM]

Cc1ccc(Cl)cc1NS(=O)(=O)c1ccccc1
inactive: Potency [1] | activation [2] 2.77% [at 17.1 µM, percent relative to cAMP agonist control] | Potency [3] | activity change, negative = inhibition [4] 0.85% [at 30.8 µM] | activation [5] 7.24% [at 30.8 µM]
